{"source": "PubChem BioAssay"}
{"tested_on": "Human papillomavirus type 1a protein E7 (residues 44-93)", "assay": "small molecules binding HPV E7 44-93 – biochemical, small-molecule microarray, residues 44-93, 635 nm fluorescence, primary screen (AID 1108);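 further: E7 fragment applied at 1 µg/mL in TBST for 1 h at 4 C; score combines spot fluorescence with its signal to noise ratio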", "conditions": "fluorescence 635 nm, higher = more signal"}
{"smiles": "CC(C)CN1C(=O)[C@@]2(c3ccc([N+](=O)[O-])cc3)CC(=O)N(CC34CC5CC(CC(C5)C3)C4)[C@@H]2c2ccc(CO)cc21", "composite z-score": -0.746}
{"smiles": "C=C(CCCC)/C(=C/C[C@@H](OC(C)=O)c1ccc(CO)o1)c1cc(C(=O)OC)ccc1OC", "composite z-score": 1.45}
{"smiles": "COC(=O)C1(Cc2ccccc2)C=C2C(=C(C(C)C)C(=O)C2C)CN1", "note": "(configuration not stated)", "composite z-score": -0.549}
{"smiles": "COc1ccc([Si](C)(C)[C@@H]2[C@@H](CCO)O[C@]3(C(=O)N(Cc4cccc(N5C(=O)c6cccc7cccc5c67)c4)c4ccccc43)[C@H]2C)cc1", "composite z-score": 1.21}
{"smiles": "C=CCC(OC(C)=O)[C@@H]1[C@@H](N(Cc2cc3ccccc3o2)C(=O)Cc2ccc(F)cc2)c2cc(OCCCO)ccc2N1C(=O)c1ccc2ccccc2n1", "note": "(some centres not stated)", "composite z-score": -0.221}
{"smiles": "C=CCOC(=O)[C@@H]1[C@H]2C(=O)O[C@H](c3ccccc3)[C@H](c3ccccc3)N2[C@H](c2ccc(OCCOC(=O)[C@H]3C[C@H]4C(=O)N[C@@H](CCCC[N+](C)(C)C)C(=O)N4[C@H]3c3ccc(O)cc3)cc2)[C@@]12C(=O)Nc1ccc(I)cc12", "composite z-score": 0.505}
{"smiles": "[N-]=[N+]=Nc1ccccc1[C@@H]1OC(c2ccc(OCCCO)cc2)=N[C@]1(CCS(=O)(=O)c1ccccc1)C(=O)NCCN1CCOCC1", "composite z-score": 1.47}
{"tested_on": "not listed separately", "assay": "hepatitis C replication reporter changes, two-sided – Huh7 cells, luciferase reporter, HCV replication inhibitor project, primary screen (AID 1109);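 further: huh7 hepatoma cells harbouring a luciferase neomycin HCV replicon reporter; luciferase luminescence as measure of HCV replicon replication; test concentration not given here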", "conditions": "Huh7 HCV replicon luciferase reporter, 48 h; higher = more signal"}
{"smiles": "CC(C)(C)OC(=O)CC[C@]1(C(=O)NCCN2CCOCC2)N=C(c2ccc(OCCCO)cc2)O[C@H]1c1ccccc1", "z-score": 0.0186}
{"smiles": "C=CC[C@@]12N=C(c3ccc(OCCCO)cc3)O[C@@H]1c1ccccc1N(CCS(=O)(=O)c1ccccc1)C2=O", "z-score": -0.925}
{"smiles": "CCOC(=O)C[C@H]1[C@H](OC(=O)c2ccccc2-c2ccccc2)[C@@H](NC(=O)CC(C)C)c2cc(OCCCO)ccc2N1C(=O)c1ccc2ccccc2n1", "z-score": -0.578}
{"smiles": "COc1ccc(C(O)C2C=CC3C(=O)N(c4ccccc4)C(=O)C3N2Nc2ccccc2)cc1OCc1ccccc1", "note": "(configuration not stated)", "z-score": -0.412}
{"smiles": "NCCCCCNC(=O)[C@@H]1C[C@@H]2C(=O)N[C@@H](CCCCN)C(=O)N2[C@@H]1c1cccc(OCCO)c1", "z-score": 0.731}
{"smiles": "CCCCC(CC)C(O)C1C=CC2C(=O)N(c3ccccc3)C(=O)C2N1Nc1ccc([N+](=O)[O-])cc1", "note": "(configuration not stated)", "z-score": -0.127}
{"smiles": "CC(C)(C)OC(=O)CC[C@]1(C(=O)O)N=C(c2ccc(OCCCO)cc2)O[C@H]1c1ccccc1CN=[N+]=[N-]", "z-score": 0.0879}
{"smiles": "C=C(/C(=C/C[C@@H](OC(=O)c1ccncc1)c1ccccc1OCCO)c1cc(C(=O)OC)ccc1OC)C(C)C", "z-score": -2}
{"smiles": "O=C1O[C@@H](c2ccccc2)[C@@H](c2ccccc2)N2[C@@H](c3ccccc3OCCO)[C@]3(C(=O)Nc4ccccc43)[C@@H](C(=O)NC[C@H](O)c3ccccc3)[C@H]12", "z-score": -3.3}
{"smiles": "COCCOC(=O)N1C(=O)[C@@]2(c3cc(C#CC4(O)CCCCCC4)ccc31)[C@H](c1ccccc1OCCO)N1[C@H](c3ccccc3)[C@H](c3ccccc3)OC(=O)[C@H]1[C@@H]2C(N)=O", "z-score": -3.33}
{"smiles": "O=c1cccc(-c2cccc(Cl)c2)o1", "z-score": 0.268}
{"smiles": "COCCOC(=O)N1C(=O)[C@@]2(c3cc(C#CC4=CCCCC4)ccc31)[C@H](C(=O)N1CCN(c3ncccn3)CC1)[C@H]1C(=O)O[C@H](c3ccccc3)[C@H](c3ccccc3)N1[C@@H]2c1ccc(O)cc1", "z-score": -1.46}
{"smiles": "COCC(=C=CC[C@H](O)c1ccc(OCCO)cc1)C[C@H](O)COCc1ccccc1", "z-score": -0.313}
{"smiles": "C=C[C@@H](COC(C)=O)NS(=O)(=O)c1ccc(Br)cc1", "z-score": -0.178}
{"smiles": "O=C1C2C=CC(C(O)c3cc(C(F)(F)F)cc(C(F)(F)F)c3)N(Nc3ccc([N+](=O)[O-])cc3)C2C(=O)N1c1ccccc1", "note": "(configuration not stated)", "z-score": -3.71}
{"smiles": "CC(=O)NCCCC[C@@H]1NC(=O)[C@@H]2C[C@H](C(=O)O)[C@H](c3ccc(O)cc3)N2C1=O", "z-score": 0.117}
{"smiles": "COCCOC(=O)N1C(=O)[C@@]2(c3cc(C#CC4=CCCCC4)ccc31)[C@H](c1ccc(O)cc1)N1[C@H](c3ccccc3)[C@H](c3ccccc3)OC(=O)[C@H]1[C@@H]2C(=O)Nc1nc2ccccc2s1", "z-score": -0.598}
{"smiles": "CC(C)CNC(=O)[C@@H]1c2ccccc2C(=O)N(Cc2cc(F)cc(C(F)(F)F)c2)[C@H]1c1ccc(CO)cc1", "z-score": -0.604}
{"smiles": "C=C(C(=O)CC[C@H](OC(C)=O)c1cccc(OCCO)c1)C(C)C", "z-score": -1.01}
{"smiles": "O=C1O[C@@H](c2ccccc2)[C@@H](c2ccccc2)N2[C@@H](c3ccc(O)cc3)[C@]3(C(=O)Nc4ccc(C#CCCO)cc43)[C@@H](C(=O)NC[C@H](O)c3ccccc3)[C@H]12", "z-score": 0.0035}
